The source of these data is PubChem BioAssay AID1259421 (Broad Institute, 2018).

Values joined by “and” are separate entries in the source; they are usually repeats but may differ in a detail not shown here. Equal values may be shown once. About 610 (9.5%) of roughly 6,400 compounds were called active. Rule as the data show it: active = activity change below about -70%; inconclusive = no clear call, values can overlap the other calls; inactive = above that. The entries come from a sample that favours actives as a whole. The source holds several records for some structures; these can differ, active in one and inactive in another.

The assay in a line: Toxoplasma gondii ME49Luc growth in HeLa cells, luciferase, no IFN-y, primary screen (AID 1259421). To be noted: T. gondii ME49Luc in HeLa, 72 h, stronger effect = lower value, concentration not given here.
As to `Cc1c(CN2CCN(C(=O)[C@H](C)O)CC2)sc2c(N3CCOCC3)nc(-c3cnc(N)nc3)nc12`, the activity change, negative = inhibition was -21.6% (inactive).
As for `COc1ccccc1N1CCN(CC2CN3C(=O)N(C)c4ccccc4C3=N2)CC1` (stereo unspecified), the activity change, negative = inhibition was 1.95% (inactive).
Next, `Cc1cccc(C)c1NC(=O)CC12CCCN1CCC2`: 13.3% (inactive); `CNCC(=O)O`: -1.68% (inactive).
`CC(=O)NC1=NN(C(C)=O)C(C)(c2ccccc2)S1` (stereo unspecified): the activity change, negative = inhibition was -32.2% (inactive).
Next, `CO[C@@]12[C@@H]3NC3CN1C1=C(C(=O)C(N)=C(C)C1=O)[C@@H]2COC(N)=O` (stereo partly specified): -81.9% (active) and -22.7% (inactive).
As to `CC(CCC(=O)O)[C@H]1CCC2C3C(=O)C[C@@H]4CC(=O)CC[C@]4(C)C3CC(=O)[C@@]21C` (stereo partly specified), the activity change, negative = inhibition was 4.28% (inactive) and -3.38% (inactive).
Then `CCC(C(=O)O)c1ccc(N2Cc3ccccc3C2=O)cc1` (stereo unspecified), with 122% (inactive); and `N[C@H](Cc1cc(I)c(Oc2ccc(O)c(I)c2)c(I)c1)C(=O)O`, with 2.18% (inactive) and -1.07% (inactive); and `C#C[C@]1(O)CC[C@H]2[C@@H]3CCC4=CCCC[C@@H]4[C@H]3C(=C)C[C@@]21CC`, with 35.3% (inactive).
Then Ac-PHSCN-NH2, with 12.4% (inactive); and `Cc1ccc(/C=C2\CNC/C(=C\c3ccc(C)cc3)C2=O)cc1`, with -83.2% (active); and `Cc1cnc(CNC(=O)c2c(=O)c3ccc(N4CCCN(C)CC4)nc3n3c2sc2ccccc23)cn1`, with -82.2% (active).
For `Cc1[nH]c(/C=C2/C(=O)Nc3ccc(F)cc32)c(C)c1C(=O)NC[C@H](O)CN1CCOCC1`, the activity change, negative = inhibition was -69.2% (inactive).
Then `CCCCOc1ccc(C(=O)CCN2CCCCC2)cc1`, with 1.11% (inactive); and `CCC(=O)OCC(=O)[C@@]1(OC(=O)CC)[C@@H](C)C[C@H]2[C@@H]3CCC4=CC(=O)C=C[C@]4(C)[C@@]3(Cl)[C@@H](O)C[C@@]21C`, with -74.6% (active) and -1.83% (inactive); and `COc1ccc(C(=O)c2ccc(C)cc2)c(O)c1`, with 154% (inactive) and 98.7% (inactive).
For `COP(=O)(OC)OC(c1ccc(Cl)cc1)P(=O)(OC)OC` (stereo unspecified), the activity change, negative = inhibition is 5.14% (inactive) and 12.1% (inactive).
Then `C#C[C@]1(O)CCC2C3CCc4cc(O)ccc4C3CC[C@@]21C` (stereo partly specified), with -81.3% (active); and `O=C(O)CCC/C=C/CC1COC(C(F)(F)F)OC1c1ccccc1O` (stereo unspecified), with 0.246% (inactive); and `Cn1c(=O)n(-c2ccc(C(C)(C)C#N)cc2)c2c3cc(-c4cnc5ccccc5c4)ccc3ncc21`, with 13.4% (inactive).
Then `CC(=O)N[C@H]1[C@H]([C@H](O)[C@H](O)CO)OC(C(=O)O)=C[C@@H]1N=C(N)N`, with 10.9% (inactive); and `CC(=O)O[C@H]1Cc2ccccc2N(C(N)=O)c2ccccc21`, with 8.82% (inactive); and `CCCCC(CC)CN=C(N)NC(N)=NCCCCCCN=C(N)NC(N)=NCC(CC)CCCC` (stereo unspecified), with -87.6% (active).
As to `CCCCCCCCCCCCCCCC(=O)OC[C@H](COP(=O)(O)OCC[N+](C)(C)C)OC(=O)CCCCCCCCCCCCCCC`, the activity change, negative = inhibition was -5.4% (inactive).
Consider `C=C1/C(=C/C=C2\CCC[C@]3(C)[C@@H]([C@H](C)/C=C/[C@@H](C)C(C)C)CC[C@@H]23)C[C@@H](O)C[C@@H]1O`, for which the activity change, negative = inhibition was -75% (active).
Then `CC[C@@]1(C2O[C@@H](C3O[C@@](O)(CO)[C@H](C)C[C@@H]3C)C[C@@H]2C)CC[C@H]([C@]2(C)CC[C@]3(C[C@H](O)[C@@H](C)[C@@H]([C@@H](C)[C@@H](OC)[C@H](C)C(=O)O)O3)O2)O1` (stereo partly specified), with -80.3% (active); and `CC[C@@H](C(=O)[C@@H](C)[C@@H](O)[C@H](C)[C@@H]1O[C@@H]([C@@H](CC)C(=O)O)CC[C@@H]1C)[C@H]1O[C@]2(C=C[C@@H](O)[C@]3(CC[C@@](C)(C4CC[C@](O)(CC)[C@H](C)O4)O3)O2)[C@H](C)C[C@@H]1C` (stereo partly specified), with -83.1% (active); and `CC[C@@H](C(=O)O)C1CC[C@H](C)C([C@@H](C)[C@H](O)[C@H](C)C(=O)[C@H](CC)C2O[C@]3(C=C[C@@H](O)[C@]4(CC[C@@](C)(C5CC[C@](O)(CC)[C@H](C)O5)O4)O3)[C@H](C)C[C@@H]2C)O1` (stereo partly specified), with -72.7% (active) and -80.8% (active).
Next, `C=CC(=O)Nc1ccc(Cl)cc1`: 16.9% (inactive).
With `CC(C)(C)NCC(O)COc1cccc2c1CCCC2=O` (stereo unspecified), the activity change, negative = inhibition is 12.5% (inactive) and -6.73% (inactive).
Regarding `CNC(=O)c1ccc(C)c(-n2c(C)cc(OCc3ccc(F)cc3F)c(Br)c2=O)c1`, the activity change, negative = inhibition was 9.8% (inactive).
For the compound `CCNC(=O)CCC/C=C\C[C@@H]1[C@@H](/C=C/C(O)CCc2ccccc2)[C@H](O)C[C@@H]1O` (stereo partly specified), the activity change, negative = inhibition was 8.47% (inactive).
Next, `CCn1cnc(C(=O)NC)c1C(=O)NC`: 4% (inactive).
Then `COc1ccccc1OC(=O)C(C)c1ccc(CC(C)C)cc1` (stereo unspecified), with -39.2% (inactive).
Next, `O=C(CNC(=O)c1ccc(Cl)cc1)NO`: 36.3% (inactive); `N#C/C(=C\c1ccc(O)c(O)c1)C(=O)NC1CCC(CC2CCC(NC(=O)/C(C#N)=C/c3ccc(O)c(O)c3)CC2)CC1` (stereo unspecified): -83.2% (active).
Regarding `O=C(NC1CCOCC1)c1ccc(-c2cc(-c3cn[nH]c3-c3ccccn3)ccn2)cc1`, the activity change, negative = inhibition is -1.45% (inactive).
Regarding `Cc1oc(=O)oc1CN1CCN(c2cc3c(cc2F)c(=O)c(C(=O)O)c2n3C(C)S2)CC1` (stereo unspecified), the activity change, negative = inhibition was 19.8% (inactive).
As to `CNC(=O)[C@@H](c1ccccc1)N1CCc2cc(OC)c(OC)cc2[C@@H]1CCc1ccc(C(F)(F)F)cc1`, the activity change, negative = inhibition was 7.93% (inactive).
With `CC1CC2C3CC(F)C4=CC(=O)C=CC4(C)C3(F)C(O)CC2(C)C1(CC(=O)CO)C(=O)SCF` (stereo unspecified), the activity change, negative = inhibition was -4.39% (inactive).
